Test results from PubChem BioAssay AID594 (National Center for Advancing Translational Sciences (NCATS), 2007).
About 30 (0.05%) of roughly 59,000 compounds were called active. Rule as the data show it: active = max dye-equivalent concentration above about 11 nM; inconclusive = between about 1.1 nM and that limit; inactive = weaker than that. Many of the other results were omitted from the sample, so actives are more common in it than they were.

Experiment: qHTS Assay for Spectroscopic Profiling in Rhodamine Spectral Region
Conditions: Rhodamine-region fluorescence, 547/598 nm, Tris buffer; active compounds read high
Description: NIH Molecular Libraries Screening Centers Network [MLSCN] NIH Chemical Genomics Center [NCGC] […] Occasionally, the artifactual effect may originate from the compound#s own spectral or other biophysical properties which generally tend to track its assay concentration. Pre-screening/profiling the library with respect to the compounds# spectral properties should help one exclude false positives early on. While the most informative fluorescent profiling data set is obtained by performing a full excitation and emission scan of each well by using a monochromator-based plate reader, such an approach is practical only on a very limited scale as scanning each well requires long time. An alternative approach, applied here, is to perform plate reader scans using selected excitation and emission wavelength pairs to generate a multidimensional relational database that correlates compound concentration and the respective relative fluorescence intensity at a given wavelength set. A standard curve of rhodamine present on each plate as six-point concentration series, was used to compute a normalized fluorescence response, termed dye-equivalent concentration, for each compound at each concentration.
NCGC Assay Protocol Summary: Buffer: 100 mM Tris buffer, pH 8.0 Dye standard plate: The wells in columns 1 through 4 of a Kalypsys polypropylene 1536-well compound plate were filled with standard solutions of fluorophore corresponding to the spectral region of interest. Solutions of rhodamine were placed in the following wells: E1, F1: 3 mM, E2, F2: 300 uM, E3, F3: 30 uM, E4, F4: zero (DMSO), G1, H1: 3 uM, G2, H2: […], G3, H3: 300 nM, G4, H4: zero (DMSO). Assay Steps: Six uL of buffer were dispensed to 1536-well Greiner black plates. Compounds and dye standards (23 nL) were transferred via Kalypsys PinTool. The plates were incubated for 15 min at room temperature, and then read on ViewLux (Perkin-Elmer) High-throughput CCD imager using 547 nm and 598 nm excitation and emission filter set. Keywords: NIH Roadmap, MLSCN, MLI, MLSMR, qHTS, NCGC, Rhodamine , Fluorescent Profiling.

Row | SMILES | max dye-equivalent concentration
1 | CCCCSc1nnc(-c2ccc(NC(=O)CC)cc2)n1C | inactive
2 | Cc1noc(C)c1-c1cc(NCc2cccnc2)ncn1 | inactive
3 | Cc1cccc(N=C2NC(=O)CS2)c1C | inactive
4 | CN(c1ccccc1)c1ccc(/C=c2\s/c(=C(/C#N)C(=O)C(C)(C)C)n(Cc3ccco3)c2=O)cc1 | 36 nM (active)
5 | Cc1nc2ccc(S(=O)(=O)NCC(=O)NCCN3CCCCC3C)cc2s1 (stereo not given) | inactive
6 | COc1ccccc1C(=O)N1CCNC(=O)C1CC(=O)Nc1ccc(Cl)cc1 (stereo not given) | inactive
7 | Cc1cccc(N2CCN(C(=O)C3CCN(S(=O)(=O)c4cnc[nH]4)CC3)CC2)c1C | inactive
8 | CCOC(=O)CSc1nncc2ccc(OC)c(OC)c12 | inactive
9 | COc1ccc(Cl)cc1S(=O)(=O)N1CCN(CC(=O)C(C)(C)C)CC1 | inactive
10 | CC1C=CCC2C(=O)N(c3cccc(C(=O)N4CCCCCC4)c3)C(=O)C12 (stereo not given) | inactive
11 | CC(=O)Nc1ccc(S(=O)(=O)N2CCN(CCCOc3cc(C)ccc3C)CC2)cc1 | inactive
12 | CCOc1ccccc1/C=c1\sc2nc(-c3ccco3)nn2c1=O | inactive
13 | Cn1c(=O)cc(OCCCC(=O)N2CCN(Cc3ccc4c(c3)OCO4)CC2)c2ccccc21 | inactive
14 | CC1CCCN(C(=O)Cn2c(=O)oc3ccccc32)C1 (stereo not given) | inactive
15 | Cc1oc(-c2cccc(Cl)c2)[n+]([O-])c1C | inactive
16 | CCn1c(NCCc2ccc(OC)c(OC)c2)nc2c1c(=O)n(C)c(=O)n2C | inactive
17 | Cc1[nH]c(N)nc(=S)c1CCCNc1ccccc1 | inactive
18 | CCC(C)(C)n1nnnc1C(c1cccs1)N1CCN(c2nc3ccccc3s2)CC1 (stereo not given) | inactive
19 | COc1ccc(C2C(C(=O)N3CCN(c4ccc(OC)cc4)CC3)c3ccccc3C(=O)N2C)cc1 (stereo not given) | inactive
20 | CCCn1c(SCC(=O)Nc2cccc(C(=O)OCC)c2)nnc1-c1ccoc1C | inactive

Row | SMILES | max dye-equivalent concentration
21 | COc1ccc(C)cc1NC(=O)CSc1nc(SC)ns1 | inactive
22 | COc1ccc(S(=O)(=O)N2CCCC(C(=O)Nc3ccc(NC(=O)c4ccccn4)cc3)C2)cc1 (stereo not given) | inactive
23 | Cc1nc2cc(-c3ccc(F)cc3)nn2c(N2CCOCC2)c1C | inactive
24 | CCNS(=O)(=O)c1ccc(NC(=O)Nc2cccc(C(F)(F)F)c2)cc1 | inactive
25 | Cc1ccccc1N1CC(c2nc3ccccc3[nH]2)CC1=O (stereo not given) | inactive
26 | O=C(CSc1nnc(-c2ccccc2)o1)N1CCOCC1 | inactive
27 | O=C(O)CCC(=O)Nc1ccc(N2CCOCC2)cc1 | inactive
28 | O=c1c(-c2ccc(F)cc2)nc2cnc(N3CCOCC3)nc2n1-c1ccccc1 | inactive
29 | CCOC(=O)C1CCCN(Cc2nc(N)nc(Nc3ccc(C)cc3)n2)C1 (stereo not given) | inactive
30 | CCC(=O)Nc1ccccc1N1CCN(S(C)(=O)=O)CC1 | inactive
31 | CCC(C(=O)Nc1ncccn1)(C(F)(F)F)C(F)(F)F | inactive
32 | Cc1cc(N2CCCC2=O)cc(C)c1S(N)(=O)=O | inactive
33 | O=C(NCc1ccccc1)C1C(=O)N(Cc2ccccc2)C(=O)C1C1(O)CCCC1 (stereo not given) | inactive
34 | CCOC(=O)c1sc(=S)n2c1[nH]c(=O)c1ccc(C(=O)OC)cc12 | inactive
35 | CCn1c(=O)cc(OCC(=O)NCCCN2CCN(c3cccc(Cl)c3)CC2)c2ccccc21 | inactive
36 | Cc1ccccc1NC(=O)c1cc(S(=O)(=O)N2CCOCC2)cs1 | inactive
37 | O=C(COC(=O)c1ccc2c(c1)OCCO2)NCc1ccccc1 | inactive
38 | Cc1cccc(OCc2nnc(SCc3nc4cc(C(F)(F)F)ccc4c(=O)[nH]3)o2)c1 | inactive
39 | COc1ccc2c(c1)CCc1c(C(=O)N3CCc4ccccc4C3)noc1-2 | inactive
40 | Cc1ccc(/C(=C/CN2CCCC2)c2ccccn2)cc1 | inactive

Row | SMILES | max dye-equivalent concentration
41 | Cc1cc2nc(-c3ccc(NC(=O)c4cccnc4)cc3)oc2cc1C | inactive
42 | CCOc1ccc2c(c1)cc(CN(C(=O)CC)C1CCCCC1)c1nnnn12 | inactive
43 | Cc1ccc(NC(=O)Cn2nc(C)c3ccccc3c2=O)c(C)c1 | inactive
44 | COc1ccc(S(=O)(=O)N2CCCC2)c(C)c1C | inactive
45 | C[C@H](CCC(=O)O)[C@H]1CC[C@@H]2[C@H]3CC[C@H]4C[C@H](O)CC[C@@]4(C)[C@@H]3CC[C@@]21C | inactive
46 | CC1=Nn2c(nnc2-c2ccccc2)SC1 | inactive
47 | C=C(Br)CN1CCN(CC(=C)Br)CC1 | inactive
48 | COC(=O)CN(c1cccc(C(C)=O)c1)S(C)(=O)=O | inactive
49 | CCN(CC)c1ccc2cc(C(=O)O)c(=O)oc2c1 | inactive
50 | O=C(CCCC(=O)N(CC(=O)NC1CCCC1)Cc1ccccc1Cl)Nc1ccccn1 | inactive
51 | CCOC(=O)CSc1nc2c(sc(=S)n2CCc2ccccc2)c(=O)n1Cc1ccco1 | inactive
52 | O=C(Nc1cccnc1)c1noc2c1CCCCC2 | inactive
53 | CS(=O)(=O)N1CCC2(CC1)CN(c1ccncc1)C2 | inactive
54 | O=C(CSc1nnc(-c2ccc(NS(=O)(=O)c3ccccc3)cc2)o1)NCC1CCCO1 (stereo not given) | inactive
55 | Cc1cc(Cl)ccc1OCC(=O)Oc1c(Cl)c(Cl)c(Cl)c(Cl)c1Cl | inactive
56 | CC(=O)NC(Cc1ccc(F)cc1)C(=O)O (stereo not given) | inactive
57 | CCN(CC)c1ccc(C(=O)OCC(=O)c2ccco2)cc1 | inactive
58 | COc1ccc2c(c1)CCc1c(C(=O)N3CCCC3)noc1-2 | inactive
59 | CNC(=O)c1cc2c(ccc3ccccc32)oc1=N | inactive
60 | O=C(CSc1nc2cc3c(cc2c(=O)n1CCC1=CCCCC1)OCO3)NCc1ccco1 | inactive
